Unmarked numbers belong to inactive results. How the calls were made is not given here.
Assays:
Test in all cases: primary screen, binary call; higher = more effect of the substance
Factor Xa = Factor Xa (bovine, UniProt P00743); design: screenings were carried out in duplicate in one independent experiment; conditions: 200 µM
Method: Protease inhibitory assays were performed in transparent microtiter plates in a final volume of 200 µL with the use of chromogenic substrates. The reaction rates in the absence and in the presence of the inhibitor were measured; screenings were carried out in duplicate in one independent experiment and Ki values were determined in triplicate in two independent experiments.

5-HT6 receptor = 5-HT6 receptor (human, UniProt P50406); design: hit call from the mean of at least two separate experiments; conditions: 10 µM
5-HT7b receptor = 5-HT7b receptor (human, UniProt P34969); design: hit call from the mean of at least two separate experiments; conditions: 10 µM
Chain of 5-HT7b receptor (P34969 whole entry, looked up): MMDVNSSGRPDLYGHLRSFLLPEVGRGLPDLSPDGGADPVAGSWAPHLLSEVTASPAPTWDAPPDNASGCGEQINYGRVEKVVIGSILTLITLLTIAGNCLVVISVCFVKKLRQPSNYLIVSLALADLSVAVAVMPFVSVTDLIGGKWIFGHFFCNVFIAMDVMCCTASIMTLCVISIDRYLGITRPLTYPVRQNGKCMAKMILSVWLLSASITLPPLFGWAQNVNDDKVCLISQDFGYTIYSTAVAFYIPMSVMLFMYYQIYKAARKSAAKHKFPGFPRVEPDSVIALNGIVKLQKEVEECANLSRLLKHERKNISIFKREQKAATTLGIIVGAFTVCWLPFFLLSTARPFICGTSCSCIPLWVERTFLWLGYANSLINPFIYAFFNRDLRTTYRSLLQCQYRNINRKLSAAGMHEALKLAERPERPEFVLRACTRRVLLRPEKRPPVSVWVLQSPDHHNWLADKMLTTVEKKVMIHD

Chain of 5-HT6 receptor (P50406 whole entry, looked up): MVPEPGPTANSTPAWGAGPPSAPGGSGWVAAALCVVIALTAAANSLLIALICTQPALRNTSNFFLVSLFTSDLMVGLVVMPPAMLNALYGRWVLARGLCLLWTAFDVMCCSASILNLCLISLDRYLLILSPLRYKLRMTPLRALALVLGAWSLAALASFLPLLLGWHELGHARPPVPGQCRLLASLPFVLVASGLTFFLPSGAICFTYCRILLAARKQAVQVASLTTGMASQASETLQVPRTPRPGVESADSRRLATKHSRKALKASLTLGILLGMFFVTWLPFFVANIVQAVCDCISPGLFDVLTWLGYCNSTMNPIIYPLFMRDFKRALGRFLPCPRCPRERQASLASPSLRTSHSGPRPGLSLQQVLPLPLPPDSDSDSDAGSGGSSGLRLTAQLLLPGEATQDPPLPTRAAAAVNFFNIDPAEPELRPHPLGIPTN
Chain of Factor Xa (P00743 41-180 limits assumed): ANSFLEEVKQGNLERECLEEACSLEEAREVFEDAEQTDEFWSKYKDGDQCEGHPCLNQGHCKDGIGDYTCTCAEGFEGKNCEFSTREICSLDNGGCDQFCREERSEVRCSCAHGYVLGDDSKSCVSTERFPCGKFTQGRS
Chain of Factor Xa (P00743 234-492 limits assumed): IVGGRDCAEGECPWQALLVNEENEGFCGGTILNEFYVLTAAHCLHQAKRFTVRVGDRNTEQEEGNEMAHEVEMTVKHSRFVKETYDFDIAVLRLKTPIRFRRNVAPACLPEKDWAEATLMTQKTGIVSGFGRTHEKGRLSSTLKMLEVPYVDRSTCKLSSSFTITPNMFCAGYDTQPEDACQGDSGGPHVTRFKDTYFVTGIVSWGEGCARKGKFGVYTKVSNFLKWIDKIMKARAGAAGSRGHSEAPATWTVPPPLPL

SMILES | Factor Xa (Factor Xa) | 5-HT6 (5-HT6 receptor) | 5-HT7 (5-HT7b receptor)
Oc1ccc(-n2cncn2)cc1 | 0 | 0 | 0
Nc1nnc(-c2cccs2)[nH]1 | 0 | 1 (active) | 0
COc1ccccc1CC1CCNCC1.Cl | 1 (active) | 1 (active) | 1 (active)
C1=C[C@H]2O[C@@H]1c1ccccc12 | 0 | 0 | 0
CC1(C)OC(=O)c2cc(Br)c(O)cc2O1 | 0 | 1 (active) | 0
CCc1ccc(NC2=NCCCS2)cc1 | 0 | 0 | 0
N#CCCN1CCc2ccccc21 | 0 | 0 | 0
N#Cc1ccc(C(=O)N2CCOCC2)cc1 | 0 | 0 | 0
Cc1ccc(C)n1Cc1ccccc1Cl | 0 | 0 | 0
Oc1nnc(-c2ccccc2)o1 | 0 | 0 | 0
COc1ccc(C2=CCNCC2)cc1 | 0 | 0 | 0
O=C1CNCCN1c1ccccc1 | 0 | 0 | 0
CN1CC(=O)NC1=O | 0 | 0 | 0
Cc1ccc(-c2ccc(O)cc2)cc1 | 0 | 0 | 0
c1ccc(Nc2nncs2)cc1 | 1 (active) | 0 | 0
CCCN1C(=O)CC(=O)NC1=S | 0 | 0 | 0
O=C1CCN(c2ccccn2)CC1 | 0 | 0 | 0
O=C(c1ccccc1)N1CCC(CO)CC1 | 0 | 0 | 0
CCn1cnc2ccccc21 | 0 | 0 | 0
c1ccc2oc(C3CCCNC3)nc2c1 (stereo not drawn) | 0 | 0 | 0

SMILES | Factor Xa (Factor Xa) | 5-HT6 (5-HT6 receptor) | 5-HT7 (5-HT7b receptor)
COc1ccccc1C1CCNCC1 | 0 | 1 (active) | 1 (active)
O=C(O)c1ccc(CN2CCOCC2)cc1 | 0 | 0 | 0
O=C(CN1CCCC1)c1ccccc1Cl | 0 | 0 | 0
NC(c1ccccc1)c1ccccc1 | 0 | 0 | 0
CCN(CC)c1cccc(C)c1 | 0 | 0 | 0
COC(=O)c1c(C)nc(C2CC2)[nH]c1=O | 0 | 0 | 0
O=c1[nH]ncc2c1oc1ccccc12 | 0 | 0 | 0
CS(=O)(=O)c1ccc(N2CCNCC2)cc1 | 0 | 0 | 0
Cc1ccc(CCNc2ccccc2)cn1 | 0 | 0 | 0
Cn1c(N)nc2ccccc21 | 1 (active) | 0 | 0
Cc1cc(C)c2c(=O)[nH]n(C)c2n1 | 0 | 0 | 0
O=C1CC(CSc2ccc(Cl)cc2)=NN1 | 0 | 0 | 0
CN(C)c1cc(CN)ccn1 | 0 | 0 | 0
N#CC1CCS(=O)(=O)C1 (stereo not drawn) | 0 | 0 | 0
CC(=O)c1ccc2c(c1)CCCN2 | 0 | 0 | 0
CS(=O)(=O)c1ccc(OC(F)(F)F)cc1 | 0 | 0 | 0
Cn1nc(C(F)(F)F)cc1O | 0 | 0 | 0
CC1CCc2sc(C(=O)O)cc2C1 (stereo not drawn) | 0 | 0 | 0
NC1CCc2ccccc21 (stereo not drawn) | 0 | 0 | 0
FC1(F)CNCC(F)(F)O1 | 0 | 0 | 0

SMILES | Factor Xa (Factor Xa) | 5-HT6 (5-HT6 receptor) | 5-HT7 (5-HT7b receptor)
O=C1NC2(CCCC2)Nc2ccccc21 | 0 | 0 | 0
Cc1cc(-c2ccccc2)n[nH]1 | 0 | 0 | 0
O=C1NC(=O)/C(=C\c2cccs2)N1 | 1 (active) | 0 | 0
O=C(c1ccncc1)N1CCNCC1 | 0 | 0 | 0
Brc1ccc(-c2ccon2)cc1 | 0 | 0 | 0
O=C1NC(=O)C2(CCc3ccccc32)N1 (stereo not drawn) | 0 | 0 | 0
O=C1CSC(Nc2ccc(F)cc2)=N1 | 0 | 0 | 0
O=C(O)C1CCN(c2ncccn2)CC1 | 0 | 0 | 0
c1ccc(-c2ccncc2)cc1 | 0 | 0 | 0
Nc1ccc(SC(F)F)cc1 | 0 | 0 | 0
O=C1CCC(=O)N(c2ccccc2)N1 | 0 | 0 | 0
Cc1cnc(C(F)(F)F)cn1 | 0 | 0 | 0
c1ccc2sc(N3CCNCC3)nc2c1 | 0 | 0 | 0
O=C(Nc1ccccc1)C1CC1 | 0 | 0 | 0
Fc1ccc2c(C3CCNCC3)c[nH]c2c1 | 0 | 1 (active) | 1 (active)
COc1cccc(NC2=NCCCCC2)c1 | 0 | 0 | 0
O=C1CCN(c2ccncc2)CC1 | 0 | 0 | 0
Fc1ccc(CC2CCCNC2)cc1 (stereo not drawn) | 0 | 0 | 0

— PMC8159961, “Exploring protein hotspots by optimized fragment pharmacophores” (Nature Communications, 2021)
